# According to ChEMBL document CHEMBL3988442, “University of Dundee, Small-Polar-MMV Screening Library” (2021):
# Out of some 48,000 compounds screened, about 13,000 (27%) showed an effect of 50% or more. This is one part of the list.
# Tested on: Wolbachia pipientis
# Assay: Anti-Wolbachia Cell-Based Screen
# Format: functional
# Set-up: scale not given: in the data most compounds retested in dose-response had high values
# Settings: 5 µM
row,SMILES,Percent Effect [%]
1,COc1ncccc1CNC(=O)c1cccnc1O,-6.886
2,N#CCCN(C(=O)CN1CCCC1c1ccccc1Cl)c1ccccc1 (stereo not given),-18.96
3,COc1c(F)cc(CN2CCC3(CC2)C(C(=O)O)CC(=O)N3C)cc1Cl (stereo not given),5.354
4,COCC1CCCN(CCCc2cccc(OC)c2)C1 (stereo not given),6.457
5,COCCNc1nc(C2CCCC2)nc2c1CCNCC2,12.56
6,Cc1cnn(CC(C)NCc2ccc(-n3cccn3)cc2)c1 (stereo not given),9.413
7,Cc1noc(CCCC(=O)Nc2ncccc2Br)n1,-19.61
8,CC(C)=CCN1C[C@H]2CC[C@@H]1CN(CCC(=O)NCc1ccco1)C2,-7.993
9,N#Cc1ccccc1CN(CC(N)=O)C1CCCC1,-5.252
10,O=C(N[C@@H]1CN(Cc2cccc3[nH]ccc23)C[C@H]1O)c1cscn1,113.8
11,CCOc1ncccc1C(=O)N1CCCC1Cn1cc(C)cn1 (stereo not given),90.55
12,COc1cccc(S(=O)(=O)Cc2cc(C)on2)c1,-2.252
13,CC(C1CCN(Cc2c(Cl)ccc(O)c2Cl)CC1)N1CCN(C)CC1 (stereo not given),2.442
14,CCN1CCCC(C)(C(=O)NCc2nncn2CCc2ccccc2)C1 (stereo not given),118.3
15,CCNC(=O)COc1ccccc1N1CCCC(C)C1 (stereo not given),-0.1998
16,O=C(N1CCOCC1)N1CCCC1c1nc(-c2ccccn2)no1 (stereo not given),12.43
17,COCCCN1CCC(c2nc3c([nH]2)CC(C)(C)CNC3=O)C1 (stereo not given),-5.99
18,Cc1noc(C)c1CN1CC2(CCN(C(=O)c3cccn3C)C2)CC1=O (stereo not given),-4.057
19,O=C(Nc1cnc2n1CCCC2)c1cccc(-n2cnnc2)c1,-1.722
20,CCc1nc(C)sc1CN1CCc2[nH]nc(-c3ccc(F)c(F)c3)c2C1,80.67
21,Fc1ccc(CNCCn2cccn2)cc1F,-6.914
22,Cc1nc(-c2ccccc2)sc1CSCCS(C)(=O)=O,5.255

row,SMILES,Percent Effect [%]
1,NC(=O)NC(=O)CCN1CCN(CC2CC2)c2ccccc21,-1.129
2,CCn1cnc(NC(=O)N2CCC(c3ccc(Cl)cc3)C2)n1 (stereo not given),-2.672
3,CCc1nc(CN(C)C(=O)c2cc(NC(C)=O)ccc2Cl)no1,-10.82
4,CC(=O)N1CCCN(C(=O)NC(C)c2ccc(C)o2)CC1 (stereo not given),-7.479
5,CC(C)c1cc(NC(=O)CN2CCc3cncnc3C2)on1,-4.855
6,CNC(=O)c1cccc(CN2CCC(N(C)Cc3ncc(C)o3)C2)c1 (stereo not given),18.32
7,COc1ccc(Br)cc1CN(C)C(C)c1nc(C(C)C)no1 (stereo not given),18.35
8,CC(=O)Nc1ccc(CNC2CCCSC2)cc1 (stereo not given),-9.842
9,CC(C)OCCN1CCC(Nc2ncc(Br)cn2)CC1,82.04
10,O[C@@]1(Cn2cnc(Cl)c2Cl)CCCN2CCCC[C@@H]21,101.1
11,Cc1ccc(CC(=O)NCC(O)c2ccc(Cl)cc2Cl)cn1 (stereo not given),-14.52
12,O=C(NCCN1CCOCC1)N1CCN(c2ccccc2)CC1,-9.765
13,O=C(N1CCOCC1)N1CCc2ncnc(NC3CC3)c2CC1,0.5236
14,Cc1cn(CC(=O)NC2CCC3(CC2)OCCO3)c2ccccc12,-12.26
15,Cc1nc(-c2cccc(C(=O)O)c2)cc(C2CCN(C(C)C)C2)n1 (stereo not given),-0.6305
16,Cc1nc(NCCN2CCCC2=O)cc(C2CN(C(C)C)CCO2)n1 (stereo not given),108.1
17,O=C(O)C(F)(F)F.O=c1ccc2c([nH]1)CCC(NCc1ccc(F)cc1)C2 (stereo not given),112.4
18,CCc1cc(N(C)Cc2[nH]nc3c2CCC3)nc(N2CCOCC2)n1,17.45
19,CS(=O)(=O)CC(=O)N1C[C@H]2CCC[C@@]2(COCc2ccncc2)C1.O=C(O)C(F)(F)F,108.3
20,Cc1nc2c(C#N)cnn2c(C)c1CCC(=O)N(C)C(C)C(C)C (stereo not given),7.938
21,Cc1cnc(CN(C)C2CCN(CCc3ccccn3)CC2)cn1,10.61
22,O=C(NCc1cc[nH]n1)N1CCN(c2ncccn2)CC1,105.7

row,SMILES,Percent Effect [%]
1,CCCn1nc(C(=O)N(C)Cc2nnc3n2CCC3)ccc1=O,-34.52
2,CN(C)[C@H]1CCCCN(Cc2cnc(NCc3ccccc3)nc2)C1,-3.217
3,Cc1ccoc1C(=O)N1CCc2ccc(=O)n(CCN(C)C)c2CC1.O=C(O)C(F)(F)F,99.37
4,O=C(O)C(F)(F)F.c1coc(CN2Cc3ccnn3CC(COCC3CC3)C2)c1 (stereo not given),5.412
5,Cc1ccc(N2CCCc3sc(C(=O)NCc4cccnc4)nc32)nn1,10.28
6,CCC(NC(=O)NCc1cc(Cl)ccc1OC)c1noc(C)n1 (stereo not given),-1.249
7,Cc1ncsc1CN1C[C@@H](O)[C@](O)(CNC(=O)c2ccccn2)C1,100.8
8,CC(C)c1nn(C)c(Cl)c1CNC1CCOc2ccccc21.Cl (stereo not given),-8.066
9,CC(C)CCC(C)NC(=O)Nc1ccccn1 (stereo not given),3.296
10,CCn1ccc(NC(=O)CCc2c(C)noc2C)n1,94.65
11,O=C(CCc1nc(Cl)n[nH]1)N1C[C@@H](CN2CCCCC2)[C@@H](CO)C1,12.3
12,O=C1CC2(CCN(Cc3ncc[nH]3)CC2)CN1Cc1ccc(Cl)cc1,9.235
13,O=C(c1ccnnc1)N1CCC2(CC1)CCN(C(=O)c1cccnc1)C2,96.42
14,CSCC(=O)N1CCc2[nH]nc(-c3ccc4c(c3)OCO4)c2C1,-14.59
15,CCc1c(C)nn(CCNC(=O)c2cnn[nH]2)c1C,-18.26
16,CCCS(=O)(=O)c1ccc(N2CCN(Cc3ccccc3)CC2)nn1,5.683
17,CS(=O)(=O)NCCCN1CCCC1c1ccccc1 (stereo not given),-6.695
18,O=C(c1ccoc1)N1CCc2ncc(Cn3cccn3)n2CC1,85.84
19,COc1ccccc1OCc1cc(C(=O)N2[C@H](C)CC[C@@H]2C)n[nH]1,-29.7
20,Cc1ccc(CN2CCN(Cc3ccc4nonc4c3)CC2=O)cc1,-11.42
21,COCCNc1cc(C2CCCNC2)ccn1.Cl (stereo not given),131.3
22,COc1cccc(CNC(=O)c2cccnc2SC(C)C)c1,92.51

row,SMILES,Percent Effect [%]
1,CNS(=O)(=O)CCCNC(C)(C)c1nc(C)cs1,1.727
2,CC(C)NS(=O)(=O)c1ccccc1CNCc1cccc(O)c1,-3.142
3,CC(C1CCN(Cc2cccc(OC(F)F)c2)CC1)N1CCOCC1 (stereo not given),4.738
4,Cc1c[nH]c(C(=O)N2CCn3nc(C(=O)NC4CC4)cc3C2)n1,-2.025
5,Cc1ncccc1CNC(CCO)C1CCCCC1 (stereo not given),3.816
6,N#CCCCS(=O)(=O)NC1(c2cccc(Cl)c2)CC1,95.05
7,CC(=O)N(Cc1noc(C2CC2)n1)C1CCN(Cc2ccccn2)C1 (stereo not given),122.2
8,Cc1nn(-c2ccccc2)c(C)c1CNC(=O)NC1CC(=O)N(C)C1 (stereo not given),1.592
9,CN(C)C(=O)c1cccc(CCNS(=O)(=O)c2ccccc2)c1,19.97
10,O=C(Cc1ccc(F)cc1)NCCNS(=O)(=O)c1ccc(F)c(F)c1,-6.551
11,CN(Cc1cc(Br)cn1C)C(=O)Cc1cccc(O)c1,-22.7
12,COCCNC(=O)c1ccc2ccc(N(C)CC3CC3)n2c1,103.1
13,O=C1CCc2cc(-c3csc(CCN4CCCC4=O)n3)ccc2N1,-1.736
14,CCC1CN(Cc2c(O)ccc3oc4c(c23)CCCC4)CCO1 (stereo not given),-8.053
15,O=C(Nc1nncs1)N1CCCN(C2CCCCC2)CC1,-4.459
16,O=C(NC1CCC1)[C@@H]1CC[C@@H]2[C@@H](CCN2CCc2ccccc2)O1.O=C(O)C(F)(F)F,-17.29
17,c1ccc(CNc2ncc(CN3CCCN4CCC[C@H]4C3)cn2)cc1,-5.428
18,CC(C)CCN1Cc2c(C(=O)N3CCCC3)nn(C)c2C1.O=C(O)C(F)(F)F,4.332
19,Cc1cccc(CC(=O)NS(=O)(=O)c2ccc(F)c(F)c2)c1,-13.3
20,Cc1ccc(N2CCC3(CCN(C(=O)C4CCOC4)CC3)CC2)nn1 (stereo not given),-12.92
21,CN(C)c1nc(N)nc(CN2CCCC2c2ccsc2)n1 (stereo not given),99.77
22,Cn1ncc2c(NCCOCc3ccccc3)nc(C3CCCC3)nc21,18.15

row,SMILES,Percent Effect [%]
1,Cc1cc(C)n(CC(=O)N2CCCCC2CCN2CCCC2=O)c(=O)n1 (stereo not given),117.3
2,O=C(O)C(F)(F)F.O=C(O)C(F)(F)F.c1cnn(CCCO[C@@H]2CN(C3CCOCC3)[C@@H]3CCCO[C@@H]32)c1,99.23
3,O=C(C1CCC1)N1CCC2(CCN(Cc3cccc(F)c3)CC2)CC1.O=C(O)C(F)(F)F,18.44
4,CC(NCc1ccccn1)c1ccc(N2CCN(C)CC2)c(F)c1 (stereo not given),-5.411
5,COc1ccc(-n2ncc(C(=O)NCC3COC(C)(C)O3)c2N)cc1 (stereo not given),-3.479
6,O=C(O)C(F)(F)F.O=C(O)C(F)(F)F.c1cncc(COCc2nnn3c2CN(Cc2ccsc2)CC3)c1,109.1
7,CC1CCN(C(=O)[C@H]2C[C@@H]3CCN(CC4CCOCC4)C[C@H]3O2)CC1.O=C(O)C(F)(F)F,-1.273
8,CN(C)C(=O)COc1ccccc1CN1CCOC2(CCCC2)C1,35.78
9,CCNS(=O)(=O)C1CCN(C(=O)c2ccc(F)cc2)C1 (stereo not given),4.07
10,CN1CCOC(CNCCc2ccccn2)C1 (stereo not given),-2.338
11,O=C(CN1C(=O)CCNC1=O)N1CCC2(CCc3ccccc32)CC1,-1.469
12,O=C(O)C(F)(F)F.c1csc(CN2CCCn3nnc(COCC4CC4)c3C2)n1,3.459
13,COc1ccc(CNC(=O)NCC2CCOC2)c(C(F)(F)F)c1 (stereo not given),-17.58
14,Cn1cc(C(C)(O)CNC(=O)c2ccc(Br)s2)cn1 (stereo not given),0.7525
15,CCS(=O)(=O)N1CCC(c2cc3n(n2)[C@@H](C(F)(F)F)C[C@@H](C)N3)CC1,-9.512
16,CN(C)CC1(O)CCN(C(=O)Cc2ccc(Cl)c(Cl)c2)C1 (stereo not given),-5.552
17,CC(C)[C@@H]1CN(Cc2ccccn2)C[C@H]1NS(=O)(=O)N(C)C,-0.7917
18,Cc1sc2nc(C(F)(F)F)nc(N3CCN(S(C)(=O)=O)CC3)c2c1C,0.8403
19,c1cncc(-c2cccc(-c3ccn(CCN4CCCCC4)n3)c2)c1,18.24
20,CN1CCC(NC(=O)c2cc(Br)cc(Cl)c2O)C1=O (stereo not given),91.47
21,CN(C)CCCNC(=O)c1ccc(Cl)cc1Cl,119
22,CCC(C)(C)C(=O)N1C[C@@H]2C[C@@H](c3nnc(C)[nH]3)O[C@@H]2C1,92.76
